Test results: PubChem BioAssay AID1851 (National Center for Advancing Translational Sciences (NCATS), 2009)
Several values for one entry are separate records, joined by “and”; a condition that tells them apart may be missing. Equal entries are not always repeated. Screen size: about 16,000 compounds; about 4,000 (25%) were called active. About 26% were inconclusive and are not listed. Calls follow the shape of the dose curve; as a rule, active = well fitted curve in the direction sought with a large enough effect; inconclusive = small, poorly fitted or top-dose-only effect, or effect the other way; inactive = no such curve, though single readings can be large or run the other way. The list is a sample of the results.

What follows are compounds tested against Cytochrome P450 2C9 (Homo sapiens) (UniProt P11712) (assay: Cytochrome panel assay with activity outcomes). Conditions: recombinant CYP, pro-luciferin dealkylation, luminescence, p450-cyp2c9; series mostly up to 57.1 µM; activity, negative = inhibition: at the top concentration.
% is scaled to controls: 0 for no effect and ±100 for the full control effect.

Sequence of Cytochrome P450 2C9 (Homo sapiens) (P11712 whole entry, looked up): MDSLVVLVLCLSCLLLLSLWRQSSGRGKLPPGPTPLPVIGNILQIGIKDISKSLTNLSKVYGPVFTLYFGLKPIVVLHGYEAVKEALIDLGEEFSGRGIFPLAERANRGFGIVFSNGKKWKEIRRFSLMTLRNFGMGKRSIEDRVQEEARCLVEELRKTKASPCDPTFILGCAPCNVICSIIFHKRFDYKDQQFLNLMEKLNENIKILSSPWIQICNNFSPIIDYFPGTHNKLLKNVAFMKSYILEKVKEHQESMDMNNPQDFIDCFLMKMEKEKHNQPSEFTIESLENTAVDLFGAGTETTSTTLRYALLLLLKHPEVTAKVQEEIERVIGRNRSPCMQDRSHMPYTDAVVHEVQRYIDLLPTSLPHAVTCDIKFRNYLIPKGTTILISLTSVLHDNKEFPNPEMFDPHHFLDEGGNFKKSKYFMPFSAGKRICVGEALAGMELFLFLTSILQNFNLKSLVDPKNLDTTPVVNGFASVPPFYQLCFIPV

activity, negative = inhibition, inactive:
CCN(CC)CC[n+]1ccc2c(C)c3[nH]c4ccc(O)cc4c3c(C)c2c1 -0.365% [at 11.4 µM]
CCN1C(=O)[C@H]2[C@H]3[C@H](O)[C@H](O)C/C(=N/OCC(C)C)[C@H]3CC[C@@H]2C1=O -3.02% [at 11.4 µM]
O=C(O)C[C@H](Cc1ccccc1Cl)C(=O)O 2.18% [at 11.4 µM]
CC(=O)N1CCC2(CC1)CN(c1ccccc1)C2 -15%
Nc1ncnc(N(c2ccccc2)C2CCCCC2)c1[N+](=O)[O-] -3.11%
CS(=O)(=O)c1ccc(/C=N\NC(N)=S)cc1 -1.25% [at 11.4 µM]
CN1CCN(c2ccnc(-c3ccc(N(C)C)cc3)n2)CC1 4.88% [at 2.29 µM]
C=CCNC(=O)C1CCN(S(=O)(=O)CC)CC1 -14.6%
C[N+]1(CC(=O)OCCCc2ccccc2)CCOCC1 -7.29%
Clc1cccc(N/N=C/c2ccc(N3CCOCC3)cc2)c1 -27.1%
COc1ccccc1-c1ccc2ncnc(NCc3cnc(C)cn3)c2c1 -18.5% [at 2.29 µM]
O=C1[C@@H]2[C@H]3[C@H](O)[C@H](O)C/C(=N/OCc4ccccc4)[C@H]3CC[C@H]2C(=O)N1c1ccc(F)cc1F 12.6% [at 11.4 µM]
CS(=O)(=O)Nc1cccc(-c2nccc(Nc3ccc(F)cc3)n2)c1 18.7% [at 2.29 µM]
COc1ccc2cc(CCC(C)=O)ccc2c1 -16.9% [at 25.6 µM]
CC(=O)NNC(=O)CCC(=O)Nc1ccccc1 -2.97%
CCc1c2c(nc3cccc(SC)c13)COC2 -23%
Cc1cc(Cl)ccc1Oc1ncc(-c2ccc(Cl)cc2)cn1 -15.3%
CSc1ccc(NC(=O)Nc2cc(C)ccn2)cc1 -15.6% [at 11.4 µM]
CC(C)n1c(=O)c2c(O)cc(=O)oc2c2ccccc21 -4.52%
O=C(N/N=C/c1cc([N+](=O)[O-])ccc1N1CCNCC1)c1ccc([N+](=O)[O-])cc1 -9.44%
COc1ccc(-c2nc3cnc(Nc4cccc(OC)c4)nc3n(Cc3cccs3)c2=O)cc1 -0.306%
COCC(=O)N1CCC2(CCCN(c3ccncc3)C2)CC1 -17.3%
CCCCN(C)Cc1c(C)[nH]c2ccc(Cl)cc2c1=O -23.2%
CN(C)c1ccc(-c2cncnc2N(C)Cc2ccco2)cc1 -17.3% [at 2.29 µM]
CCn1c(CCNC(=O)c2ccc(Cl)cc2Cl)n[nH]c1=S 0.368%
CO/N=C(\C(=O)N[C@@H]1C(=O)N2C(C(=O)[O-])=C(C[N+]3(C)CCCC3)CS[C@@H]12)c1csc(N)n1 -12.8% [at 25.6 µM]
CN(C)CCCc1cc(C(=O)Nc2ccc(-c3ccncc3)cc2)ccc1O -28.2%
CC(=O)NCCNc1ncnc2ccc(-c3ccccc3C)cc12 -0.544% [at 2.29 µM]
CCc1ccccc1OC[C@@H](O)CN[C@H]1CCCc2ccccc21 18.2%
C[C@@H](CC(=O)O)[C@@H](N)C(=O)O -21.2%
CC(C)Cn1c(=O)n(C)c(=O)c2[nH]cnc21 8.76%
Cc1noc(C)c1-c1ccc2ncnc(NCc3cccnc3)c2c1 -6.6% [at 2.29 µM]
O=c1n(-c2ccccc2)c(=O)n2n1CC[C@H]1/C(=N\OC[C@@H](O)COCc3ccco3)[C@H]3O[C@@H]3[C@@H](O)[C@@H]12 19.1% [at 11.4 µM] and 17% [at 11.4 µM]
c1cncc(-c2cccnc2)c1 19.8%
CC(=O)NC(NC(C)=O)c1ccc(Br)cc1 -4.71%
COc1ccc2nc3oc(C(=O)NCc4cccs4)cc3cc2c1 -10.2%
CN(C)CCCN1c2ccccc2Sc2cnccc21 5.82% [at 11.4 µM]
COc1ccccc1CNc1ccnc(-c2ccccc2OC)n1 -5.44% [at 2.29 µM]
COc1ccccc1-c1cc(Nc2ccc(F)cc2)ncn1 -2.06% [at 2.29 µM]
O=C(Nc1cccc2[nH]ncc12)c1ccc(F)cc1 -3.46%
COc1ccc(O)c(/C=N/NC(=O)CSc2nnc(C)n2-c2ccccc2)c1 16.8%
CN(C(=O)COc1cccc(Br)c1)C1CCS(=O)(=O)C1 (configuration not stated) -30.3%
CN(C)CC(C)(C)CN1c2ccccc2Sc2ccccc21 -2.35% [at 11.4 µM]
Cc1ccc(C(CC(N)=O)c2ccco2)cc1 (configuration not stated) -7.64%
CCOc1ccc2ccccc2c1C(=O)N[C@@H]1C(=O)N2[C@@H]1SC(C)(C)[C@@H]2C(=O)O -13.4% [at 25.6 µM]
OCCCNCc1ccccn1 9.34% [at 11.4 µM]
CCNCCCNCCCNCCCNCC 25.3%
NOCC(=O)O -0.0818%
CC(C)NC1(C(N)=O)CCN(Cc2ccccc2)CC1 -5.53% [at 11.4 µM]
c1ccc(-n2ncc3c2ncn2cnnc32)cc1 -3.21%
CN(C)c1ccc(-c2ccc3ncnc(N(C)C)c3c2)cc1 -17.4% [at 2.29 µM]
CNCCNS(=O)(=O)c1cccc2cnccc12 -29.4%
CSc1nc(O)c(Cc2ccccc2)c(=O)[nH]1 -25.9%

AC50, inactive:
O=C(c1cnccn1)N1CCC2(CC1)CN(c1cccc(-c3ccccc3)c1)C2

AC50, active:
COc1ccc(C(=O)NN)cc1COc1ccc(Br)cc1 8.91 µM
Cc1cccc(-c2nsc(SCC(=O)Nc3nccs3)n2)c1 1.58 µM
Cc1cc(/C=N\NC(=O)c2cccs2)c(C)n1-c1ccc2ncccc2c1 3.16 µM
Cc1cc(OCC(F)(F)C(F)(F)C(F)(F)C(F)(F)C(F)(F)C(F)F)nc(N)n1 12.6 µM
COC(=O)c1c(C)oc2ccc(N(C(=O)c3ccncc3)S(=O)(=O)c3ccccc3)cc12 2.51 µM
Cc1cc(OC(=O)c2ccc(Cl)cc2)cc(=O)n1C 25.1 µM
CCOc1cc(C)c(S(=O)(=O)Nc2ccc3cn[nH]c3c2)cc1C 2.82 µM
O=C(NNC(=S)NCc1ccco1)c1ccc(Cl)s1 4.47 µM
CCN1CCc2nc(NC(=O)CC(c3ccccc3)c3ccccc3)sc2C1 14.1 µM
COc1ccc(-c2nc3cnc(Oc4cccc(Cl)c4)nc3n(C[C@H]3CCCO3)c2=O)cc1 5.01 µM
CC(c1ccc(Cl)cc1)n1c(-c2ccc3ccccc3n2)n[nH]c1=S (configuration not stated) 2.51 µM
Oc1cccc(-c2nc3c4c(ncn3n2)-c2ccccc2CC42CCCC2)c1 7.08 µM
N#Cc1c(-c2cccs2)nc(SCC(=O)c2cccs2)[nH]c1=O 0.708 µM
CCOC(=O)c1ccc(NC(=O)Nc2ccc3c4c(cccc24)C(=O)N3CC)cc1 20 µM
COc1ccc(/C=N/NC(=O)c2ccn[nH]2)cc1COc1ccc(Cl)cc1 12.6 µM
COC(=O)C1=C(C)C(c2ccc(OC)cc2)NC(=S)N1 (configuration not stated) 15.8 µM
CCOC(=O)c1ccc(Nc2nc(=O)c3cccnc3s2)cc1 7.94 µM
N#C/C(=C\c1ccccc1)c1nc2ncccc2[nH]1 5.01 µM
Cc1nc(C(=O)Nc2ccc(Cl)cc2Cl)nn1-c1cc(OC(C)C)c(Cl)cc1Cl 2.51 µM
CCn1c(SCC(=O)Nc2nc3ccc(C)cc3s2)nc2c(c1=O)SC(C)C2 (configuration not stated) 3.16 µM
O=C1CC(SC(=Nc2ccccc2)Nc2ccccc2)C(=O)N1c1cccc(Cl)c1 (configuration not stated) 3.55 µM
Nc1nc(SCC(=O)Nc2ccccc2Sc2ccc(Cl)cc2)n[nH]1 1 µM
CCOc1cc(C2NN=C(c3ccccc3)S2)ccc1OCc1ccccc1Cl (configuration not stated) 8.91 µM
COC(=O)CNC(c1ccccc1Cl)c1cc(Br)ccc1NC(=O)CCN1CCOCC1 (configuration not stated) 15.8 µM
COc1ccc(Oc2ncc3nc(CCc4ccccc4)c(=O)n(C4CC4)c3n2)cc1 12.6 µM
O=S(=O)(c1ccccc1)N1CCC2(CCN(C(c3ccccc3)c3ccccc3)CC2)CC1 0.501 µM
N#C/C(=C\c1ccc(Cl)cc1)c1nc2ncccc2[nH]1 7.08 µM
C=CC(C)(C)c1[nH]c2ccccc2c1C1=C(O)C(=O)C(c2c[nH]c3c(CC=C(C)C)cccc23)=C(O)C1=O 7.94 µM
C=CCn1c(SCC(=O)Nc2c(C)n(C)n(-c3ccccc3)c2=O)nc2sc(C)c(-c3ccccc3)c2c1=O 14.1 µM
Cc1ccc(-c2csc(C(C#N)=C3CCCC3)n2)cc1 11.2 µM
Cn1c(COc2nnc(-c3ccc(Cl)cc3)c3ccccc23)nc2ccccc21 3.98 µM
CCn1c(SCC(=O)Nc2sc3c(c2C#N)CCC(C(C)(C)C)C3)nnc1-c1ccco1 (configuration not stated) 8.91 µM
O=C(CSc1nnc(CNc2ccc(F)cc2)o1)N1c2ccccc2Sc2ccccc21 4.47 µM
